# Source: PubChem BioAssay
# TRPV1 ag = activates the human vanilloid receptor TRPV1 | AID 540275 | activation, % at 8.33 µM | TRPV1-expressing cells, Fluo-8 calcium influx, agonist mode | 320,000 tested, 0.19% active | Q8NER1; in the data active = activation above about 80%; inconclusive = between about 30% and that limit; note: 0% is about no effect
#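 Cells expressing TRPV1 were dye-loaded with Fluo-8 and read kinetically: 10 s baseline, 3 min after compound (agonist portion), then 2 min after EC20 capsaicin (allosteric enhancer portion). Calcium-bound dye fluorescence at 480/520 nm.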
# RORgamma inh = blocks mouse ROR gamma transcriptional activity | P51450 | Drosophila S2 Gal4-RORgamma UAS-luciferase reporter, 20 h | Potency, µM (doses to about 53.6 µM), for inactives: at the top dose activity change, negative = inhibition, hits mostly inhibitors | 310,000 tested, 5.4% active | AID 2551; note: potency is the fitted concentration of half-maximal effect; % is set by controls: 0 for no effect and ±100 for the full control effect; nearly all actives have a fitted effect of over 60% in size
# Target sequence (P51450 whole entry, looked up, the tested form may be a part): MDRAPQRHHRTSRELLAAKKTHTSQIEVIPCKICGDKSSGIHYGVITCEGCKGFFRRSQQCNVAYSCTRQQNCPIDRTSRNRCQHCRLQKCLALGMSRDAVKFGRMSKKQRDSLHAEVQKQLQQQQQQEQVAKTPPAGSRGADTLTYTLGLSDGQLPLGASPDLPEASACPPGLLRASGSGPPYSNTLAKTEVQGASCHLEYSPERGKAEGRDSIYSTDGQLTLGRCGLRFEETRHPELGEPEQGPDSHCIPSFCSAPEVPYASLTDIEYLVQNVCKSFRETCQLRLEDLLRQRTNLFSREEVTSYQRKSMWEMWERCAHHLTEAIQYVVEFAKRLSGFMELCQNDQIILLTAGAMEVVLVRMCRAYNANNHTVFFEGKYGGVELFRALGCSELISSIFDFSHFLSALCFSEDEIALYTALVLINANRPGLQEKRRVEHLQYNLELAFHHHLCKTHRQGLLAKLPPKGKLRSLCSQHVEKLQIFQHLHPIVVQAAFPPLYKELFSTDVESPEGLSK
#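 Drosophila S2 cells stably expressing Gal4-DBD/mouse RORγ fusion under metallothionein promoter plus UAS-luciferase; compound 1 h, then 700 uM CuSO4 induction for 20 h at ambient temperature; inhibition read as reduced luminescence.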
# TRPV1 potentiator = enhances activation of the human vanilloid receptor TRPV1. Q8NER1. TRPV1-expressing cells, Fluo-8 calcium influx, capsaicin EC20 potentiation. potentiation, % at 8.33 µM. 320,000 tested, 0.02% active; in the data active = potentiation above about 80%; inconclusive = between about 30% and that limit; note: 0% is about no effect
#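 TRPV1-expressing cells were cultured overnight at 35.5C and loaded with Fluo-8 calcium dye for 40 to 90 min at room temperature. After a 10 s baseline, compound was added and calcium influx was read kinetically for 3 min (ex 480/em 520 nm).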
# uPA surface inh = inhibitors of cell surface uPA generation. cell surface uPA generation assay, qHTS. Potency, µM (doses to about 38.3 µM), inactives show top-dose activity change, negative = inhibition, usual class: inhibitors. 330,000 tested, 0.31% active; active = well fitted inhibition curve with a large enough effect; inconclusive = small, poorly fitted or top-dose-only effect; inactive = no such curve, though single readings can be large or run the other way; tested in mouse RAW 264.7 cells; note: potency is the fitted concentration of half-maximal effect; % is set by controls: 0 for no effect and ±100 for the full control effect; nearly all actives have a fitted effect of over 55% in size
# Gal4-VP16 FLuc = Gal4-VP16 reporter inhibition counter-screen | Drosophila S2 Gal4-VP16 UAS-luciferase, luminescence, 20 h | 310,000 tested, 3.5% active | Potency, µM (titrated, usually from 53.6 µM), without a hit: at the top dose activity, negative = inhibition, actives largely listed as inhibitors;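 note: Gal4-VP16 expression switched on by copper sulfate through the metallothionein promoter; potency is the fitted concentration of half-maximal effect; % is set by controls: 0 for no effect and ±100 for the full control effect; nearly all actives have a fitted effect of over 50% in size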
# Active calls of the source: *; ? = inconclusive; · = no result given; [ ] = remark or other dose. This is a sample that favours compounds with a hit; in the whole collection about 5.8% have one here. Unless noted, calls come from the whole dose curve; as a rule, active = well fitted curve in the direction sought with a large enough effect; inconclusive = small, poorly fitted or top-dose-only effect, or another doubt; inactive = no such curve, though single readings can be large; an effect the other way counts as inactive or inconclusive.
SMILES,TRPV1 ag,RORgamma inh,TRPV1 potentiator,uPA surface inh,Gal4-VP16 FLuc
CC1CCN(Cc2c(O)ccc3c(=O)c(-c4nc5ccccc5s4)c(N)oc23)CC1,1,-25%,7,3%,1%
CC(=O)N1c2ccccc2N(Cc2ccc(C)cc2C)C(=O)C1(C)C,19,0%,-8,7.1µM*,-7%
Cc1cccc(NC(=S)NCc2ccc(F)cc2)c1,?,?,-20,8%,13µM*
CC(=O)Nc1sc(C)c(C)c1C(=O)OCC(=O)NCc1ccc(F)cc1,0,·,5,0%,·
O=C(N/N=C\c1c(O)ccc2ccccc12)c1ccc(Cn2cccn2)o1,?,2.5µM*,-14,-18%,13µM*
O=c1c(-c2cc(F)cc(F)c2)nc2cncnc2n1Cc1ccccc1,·,23%,·,·,5%
O=C1c2ccccc2NC(c2ccc([N+](=O)[O-])cc2)N1O (stereo not drawn),-1,11µM*,-5,-9%,3%
COc1ccccc1-c1nn2c(-c3ccccc3Cl)nnc2s1,2,-16%,-3,·,2%
On1c2c(c3c4nonc4ccc31)CCCC2,1,?,?,·,22µM*
CC1CCC(NC(=O)c2cc3c(s2)CCCC3)CC1 (stereo not drawn),?,·,-6,2%,·
C[C@@H](C(=O)Nc1ccc2ccccc2c1)[C@@H]1C[C@@]1(C)[C@@H](NS(=O)(=O)c1ccccc1)c1ccccc1,·,42%,·,·,-9%
O=C1CCCc2ccccc2N1Cc1ccccc1Cl,22,4%,-9,0%,-4%
CCOc1ccccc1NC(=O)NNS(=O)(=O)c1cc(C)ccc1C,3,-4%,11,4%,-1%
CCCN(CC(=O)Nc1cc(Cl)cc(Cl)c1)CC(=O)Nc1ccc(F)c(F)c1F,6,?,2,0%,22µM*
CCC(C(=O)NC(C)(C)C)N(C(=O)c1ccc(Cl)nc1)C1CCCC1 (stereo not drawn),2,-7%,-17,-2%,-8%
C=CCn1c(-c2csc(-c3ccc(Cl)cc3)n2)n[nH]c1=S,0,?,-2,-2%,1.8µM*
COC(=O)c1ccc(CNC(=O)C2CCC(=O)N(C3CCCCCC3)C2)cc1 (stereo not drawn),6,-4%,6,-3%,-1%
COc1ccc(C/C(C)=N/NC(=S)Nc2ccccc2)cc1,-2,20µM*,10,15%,?
CCOC(=O)Cc1csc(NC(=O)c2ccc3ccccc3n2)n1,12,6.3µM*,3,1%,?
C[C@@H](CN(C)C[C@H]1C(=O)O[C@@H]2C[C@@]3(C)CCC[C@]4(CO4)C3CC21)[C@H](O)c1ccccc1 (stereo partly drawn),·,-22%,·,·,-2%
COc1ccc(CCNC(=S)c2ccccc2)cc1OC,19,?,-22,?,16µM*
COc1cc(NC(=O)c2cccc(C)c2)ccc1NC(=O)c1cc2ccccc2o1,-4,?,15,0%,13µM*
COc1ccc(C2c3c(ncn(Cc4ccco4)c3=N)Oc3ccc4ccccc4c32)cc1 (stereo not drawn),4,18µM*,5,4%,8.9µM*
Nc1nc(SCC(=O)Nc2cccc(F)c2)n[nH]1,·,·,·,12%,·
COC(=O)c1nn(-c2ccc(OC)cc2)c(=O)cc1O,0,4%,8,3%,-10%
SMILES,TRPV1 ag,RORgamma inh,TRPV1 potentiator,uPA surface inh,Gal4-VP16 FLuc
COc1c(Br)cc(/C=N/n2c(-c3ccccc3)n[nH]c2=S)c(O)c1Br,-9,13µM*,-5,8%,?
O=C(c1ccco1)N1CCC[C@@]2(CCN(c3ccccn3)C2)C1,·,-2%,·,·,-14%
N#C/C(=C\c1ccc(O)c(O)c1)C(=O)OCCc1cccs1,·,-22%,·,·,-2%
NC(=O)c1ccccc1-c1nc(-n2ccnc2)c2ccccc2n1,·,26%,·,·,0%
Cc1onc(-c2c(F)cccc2Cl)c1C(=O)Nc1nnc(-c2ccccc2)s1,13,14µM*,24,2%,?
CCCOC(=O)c1ccc(Oc2cn[nH]c2-c2ccc(OCC)cc2O)cc1,4,10µM*,0,8%,?
COC(=O)c1ccccc1NC(=O)Oc1ccc(C(C)C)cc1,·,10%,·,·,-1%
CC(C)(C)CC(=O)NC(=S)N1CCCCCC1,-1,7.9µM*,12,·,?
O=C(NCc1ccccn1)c1cc2ccccn2n1,·,17%,·,6%,?
CC(C)c1cc(-c2n[nH]c(=S)n2Cc2ccccc2)cs1,·,0.56µM*,·,·,?
CC1(c2ccccc2Cl)NC(=O)N(CC(=O)c2ccc3c(c2)OCO3)C1=O (stereo not drawn),-1,·,20,-3%,·
Cc1ccc(Cl)cc1N1CCN(Cc2nc3ccsc3c(=O)[nH]2)CC1,1,11µM*,8,3%,?
O=S(=O)(c1ccc(NC(=S)N/N=C/c2ccc(Oc3ccccc3)cc2)cc1)N1CCOCC1,0,0.5µM*,-7,2%,-6%
CC(C)C[C@@H](CC(=O)N[C@@H](CCC(=O)O)CC(=O)O)NC(=O)[C@@H]1CNCC[C@H]1NC(=O)C[C@H](CCCN)NC(=O)C[C@H](CO)NC(=O)[C@@H]1CCCC[C@H]1N,·,3%,·,·,-1%
COc1ccc(-c2nnc3n2N=C(c2ccccc2OC)CS3)c(OC)c1,·,-15%,·,·,-5%
Cc1ccc(S(=O)(=O)Oc2ccccc2/C=N/O)cc1,-2,6%,10,-29%,8%
CCCCCCCCn1c(=O)c(C(=O)OC)c(N)c2ccccc21,?,3.2µM*,12,-11%,4.5µM*
O=[N+]([O-])c1cc2c(cc1/C=N/Nc1nc(Nc3ccccc3)nc(N3CCCCC3)n1)OCO2,·,3.2µM*,·,2%,0%
COc1cc(/C=N/NC(=S)Nc2cccc(S(=O)(=O)N(C)C)c2)cc(OC)c1O,14,3.2µM*,-4,1%,2.8µM*
COc1ccc(-n2c(=O)c3c4c(sc3n3c(=S)[nH]nc23)CCC4)cc1,·,11µM*,·,7%,-13%
CN(C)C(=O)c1ccc(-c2ccc3ncnc(NCc4ccccc4)c3c2)cc1,·,23%,·,·,12%
S=C(NCCc1ccc(Cl)cc1)NCc1ccccc1,?,?,0,5%,?
O=C(NCCc1ccc(Cl)cc1)c1cc2ccccn2n1,87*,14%,-29,-1%,12%
CN1CCN(c2ncc3nc(-c4ccccc4)c(=O)n(-c4ccccc4)c3n2)CC1,·,-10%,·,·,-9%
COC(=O)c1sc(NC(=S)NC(=O)c2ccccc2C)nc1C,7,6.3µM*,-11,0%,16µM*
